Assay outcomes from PubChem.
ugtP null kill – growth inhibition of ugtP-null S. aureus, primary screen, RN4220 ugtP deletion, OD600; AID 1259309, 2017; growth inhibition, % (concentration not given with the values); 16 h; actives 0.54% (n = 330,000); in the data active = growth inhibition above about 68%
Sa RN4220 lethal – growth inhibition of S. aureus RN4220, primary screen, OD600; actives 0.33% (n = 330,000); 16 h; inhibition, % (test concentration not listed); in the data active = inhibition above about 85%
PfHsp40 rescue – rescue of yeast from PfHsp40 toxicity, primary screen, S. cerevisiae, ATP luminescence | S. cerevisiae expressing PfHsp40, growth rescue | growth rescue, % at 12.5 µM | actives 0.68% (n = 340,000); in the data active = growth rescue above about 28%, passing the limit was not always enough;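 note: yeast W303a lacking pdr1 and pdr3 grown in galactose medium; growth measured after three days at 30 °C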
CCHF vOTU inh-1 – CCHFV vOTU protease inhibitors, primary screen, biochemical, Pep-AMC substrate, fluorescence; Crimean-Congo hemorrhagic fever virus L polyprotein viral ovarian tumor (vOTU) protease …; inhibition, % at 11.5 µM; actives 0.55% (n = 370,000)
BH1578 lux ind – inducers of Vibrio cholerae quorum light production without autoinducers, primary screen, BH1578 luxS cqsA deficient, single point; AID 588436, 2011; V. cholerae BH1578 lux reporter, luminescence, 6 h; activation, % at 18.7 µM; actives 0.16% (n = 350,000); in the data active = activation mostly above about 9.7%, no sharp cut-off
Mtb hypoxia rep – PubChem AID 1159583 | M. tuberculosis hypoxia-regulated fluorescent reporter, fluorescence | fluorescence inhibition, % (concentration not given with the values) | actives 0.1% (n = 300,000); in the data active = fluorescence inhibition mostly above about 23%, no sharp cut-off; inactive = mostly below about 17%
CCHF vOTU inh-2 – CCHFV vOTU protease inhibitors, confirmation, biochemical, Pep-AMC substrate, fluorescence | shares compounds with CCHF vOTU inh-1 | Recombinant CCHFV vOTU | inhibition, % at 11.5 µM | actives 17% (n = 1,900)
A number is an active result; - = inactive; ? = inconclusive; . = no result shown. Compounds with a hit are over-represented: about 1.7% of the library has one in this group of screens. Cut-off read from the data, not from the text of the source, unless noted: active = inhibition above about 30%; inactive = the rest.

SMILES | ugtP null kill | Sa RN4220 lethal | PfHsp40 rescue | CCHF vOTU inh-1 | BH1578 lux ind | Mtb hypoxia rep | CCHF vOTU inh-2
O=C(CCN1C(=O)/C(=C\c2ccco2)SC1=S)Nc1ccc(C(=O)O)c(O)c1 | - | - | - | 34 | - | - | -
Oc1ccc(/C=N\Nc2cc(N3CCOCC3)nc(N3CCOCC3)n2)c(O)c1 | . | . | - | 42.1 | - | . | -
COc1ccc(C2C=CCN(Cc3ccc(N(C)C)cc3)C(C)C(=O)N2Cc2ccc(F)cc2)cc1 (stereo not given) | - | - | . | . | . | - | .
CC=CC(=O)Nc1cccc(C2=NOC3(C2)CC(C(N)=O)N(C(=O)c2ccc(OC)cc2)C3)c1 (stereo not given) | - | - | . | . | . | - | .
O=C(/C=C/c1cccc([N+](=O)[O-])c1)c1ccc([N+](=O)[O-])o1 | . | . | - | - | - | . | .
CCOC(=O)c1sc(N=CNc2nc(C)c(C(=O)OCC)s2)nc1C | - | - | . | . | . | - | .
COc1ccc(C=NNC(=O)c2ccc([N+](=O)[O-])cc2)cc1COc1c(F)c(F)cc(F)c1F | - | - | . | . | . | - | .
CC(=NNC(=O)C(O)c1ccccc1)c1ccc(Cl)s1 (stereo not given) | - | - | . | . | . | - | .
COc1ccc(OC)c(C=NNc2nncn2N=Cc2cc(OC)ccc2OC)c1 | - | - | . | . | . | - | .
Nc1cc([N+](=O)[O-])cc2oc(-c3ccccc3)cc12 | - | - | - | 32 | - | - | -
Cc1ccc(S(=O)(=O)N2[C@@H](c3ccc(C(C)(C)C)cc3)C(C(=O)O)=CC[C@H]2c2cccs2)cc1 | - | - | - | 32.2 | - | - | -
CNC[C@@H](CC1CCCCC1)NC[C@H](CC(C)C)NCCc1cccc(C(F)(F)F)c1 | . | . | - | - | - | . | .
O=C(O)c1ccccc1NS(=O)(=O)c1ccc(N/N=C/c2ccc(O)c(O)c2)c([N+](=O)[O-])c1 | . | . | - | 42 | - | . | 46
COc1ccccc1/C=C1\SC(=S)N(CCC(=O)Nc2ccc(C(=O)O)c(O)c2)C1=O | - | - | - | 35 | - | . | -
C[C@@]12C(=O)Nc3cc(F)c(F)cc3C(=O)N1C1c3ccccc3OCC1C2c1ccccc1 (stereo not given in full) | - | - | . | . | . | - | .
COc1cccc(Nc2ccc(-n3ccnc3)nn2)c1 | - | - | - | - | - | - | .
CCOC(=O)c1c(N=Cc2ccc(C)cc2O)sc2c1CCN(C)C2 | - | - | . | . | . | - | .
O=C(NN=Cc1ccc(O)c(O)c1)c1cccc(S(=O)(=O)N2CCCCC2)c1 | - | - | . | . | . | - | .
COC1=CC(=O)c2c(ccc3ncnc(N)c23)C1=O | . | . | - | 110 | - | . | 108
O=C(O)CNC(=O)CC1S/C(=N/N=Cc2ccccc2O)NC1=O (stereo not given) | - | - | . | . | . | - | .
C=C1C(OC(C)=O)CC[C@]2(C)C1CC1CC(OC(C)=O)C(C)=C(C(OC(C)=O)C2OC(C)=O)C1(C)C (stereo not given in full) | - | - | . | . | . | - | .
COCCOc1ccc(C(F)(F)F)cc1NC(=O)CN1C(=O)NC(C)(c2ccc3c(c2)OCO3)C1=O (stereo not given) | - | - | - | 31 | - | - | -
CCCCN(CCCC)S(=O)(=O)c1ccc(NC(=O)c2ccc([N+](=O)[O-])cc2Cl)cc1 | - | - | - | 29.9 | - | - | -
CC(=NNC(=O)CNC(=O)c1cccc(F)c1)c1ccc2ccccc2c1 | - | - | . | . | . | - | .
C=C1c2nc3ccccc3n2C=C(c2ccc(C)cc2)N1c1ccccc1 | . | . | - | 34.7 | . | . | -
SMILES | ugtP null kill | Sa RN4220 lethal | PfHsp40 rescue | CCHF vOTU inh-1 | BH1578 lux ind | Mtb hypoxia rep | CCHF vOTU inh-2
COC(=O)c1ccc(C=Cc2c(-c3ccsc3)sc3ccccc23)cc1 | - | - | . | . | . | - | .
COc1ccc(OCCCC(=O)Nc2nc(-c3ccccn3)cs2)cc1 | - | - | - | - | - | - | .
O=C(CN1C(=O)c2ccccc2C1=O)Nc1cccc2cccnc12 | - | - | - | - | - | - | .
O=C(NC1=C(NC2CCS(=O)(=O)C2)C(=O)c2ccccc2C1=O)c1ccccc1 (stereo not given) | - | - | - | 71 | - | - | 69
COc1ccc(C(=O)c2ccc(N3CCOCC3)c([N+](=O)[O-])c2)cc1 | - | - | - | 30 | - | - | -
COc1ccccc1C(CCNCc1ccc(N(C)C)cc1)c1ccc(OC(C)C)cc1 (stereo not given) | - | - | - | 32.8 | - | - | -
Cc1ccc(N(CC(=O)NCc2cccs2)S(=O)(=O)c2cccs2)cc1 | - | - | - | - | . | . | .
CCOC(=O)c1c(C)[nH]c(C)c1C(=O)COC(=O)c1cccc(S(=O)(=O)N(CC)CC)c1 | - | - | - | - | - | - | .
COc1cccc(/C=N/Nc2ccnc(=O)[nH]2)c1O | . | . | - | 30.9 | - | . | -
COc1ccc(C2(C)NC(=O)N(CC(=O)Nc3ccc4c(c3)OCO4)C2=O)cc1OC (stereo not given) | - | - | - | - | - | - | .
O=C1CCn2c1c(O)c1ccccc1c2=O | . | . | - | 95.0 | - | . | 34.3
COc1ccc(/C=C/C(=O)Oc2ccc(C=NNC(=O)c3ccccc3)cc2)cc1OC | - | - | . | . | . | - | .
O=C(O)c1cc(O)c2c(c1)[C@H]([C@H]1c3cc(C(=O)O)cc(O)c3C(=O)c3c(O[C@@H]4O[C@H](CO)[C@@H](O)[C@H](O)[C@H]4O)cccc31)c1cccc(OC3O[C@H](CO)[C@@H](O)[C@H](O)[C@H]3O)c1C2=O (stereo not given in full) | . | . | ? | 118 | - | . | 107
CCn1nc(NS(=O)(=O)c2ccccc2[N+](=O)[O-])c2cc3cccc(C)c3nc21 | - | - | - | 32 | - | - | -
Cn1c(=NN=Cc2ccccn2)sc2ccccc21 | - | - | . | . | . | - | .
Cc1ccc(S(=O)(=O)NC(=O)c2cc(C)n(C3CC3)c2C)cc1 | - | - | - | - | - | - | .
CN(C1=C(NC(=O)c2ccc(Cl)cc2)C(=O)c2ccccc2C1=O)c1ccccc1 | . | . | ? | 45 | - | . | -
COc1ccc(N2C(=O)N3C(c4ccc(Br)cc4)C4C(=O)N(C(C)(C)C)C(=O)C4[C@]3(Cc3ccccc3)C2=O)cc1 (stereo not given in full) | - | - | . | . | . | - | .
Cc1nn(-c2ccc(F)cc2)c(C)c1NS(=O)(=O)c1ccc(Cl)cc1 | - | - | - | 30 | - | . | -
Cc1ccc(NC(=S)c2nc3ccccc3[nH]2)cc1 | - | - | - | - | - | . | .
Cc1ccc(S(=O)Cc2ccc(C(=O)N3CCN(C(=O)c4ccco4)CC3)o2)cc1 (stereo not given) | - | - | - | - | - | - | .
O=C1C=C(N2CCOCC2)c2ccccc2C1=O | - | - | - | 103 | - | - | 94
COC(=O)c1ccc(NC(=O)CNCc2ccncc2)cc1 | . | . | - | 32.4 | - | . | -
COc1ccc(/C=N/OCc2ccc(Br)cc2)c(OC)c1 | . | . | - | - | - | . | .
O=c1cc(-c2ccc(O)c(-c3c(O)cc(O)c4c(=O)cc(-c5ccc(O)cc5)oc34)c2)oc2cc(O)cc(O)c12 | - | - | - | 30 | - | - | -
